ChEMBL document CHEMBL3988442, “University of Dundee, Small-Polar-MMV Screening Library” (2021)
Screen size: about 48,000 compounds; about 13,000 (27%) showed an effect of 50% or more. The list shows a part of the results.

system: Wolbachia pipientis; assay: Anti-Wolbachia Cell-Based Screen; type: functional; parameters: scale not given: in the data most compounds retested in dose-response had high values; details: 5 µM

Row | SMILES | Percent Effect [%]
1 | Cn1c(Cn2ccnc2)nnc1C1CCN(C(=O)c2ccoc2)CC1 | 96.26
2 | CS(=O)(=O)CCN1CCC(=Cc2ccccc2)CC1 | 3.303
3 | Cc1cc(NC(=O)C(C)NCCn2cccn2)no1 (configuration not stated) | 7.799
4 | Cc1noc(C2(C)CCN(C(=O)C(C)C)CC2)n1 | 126.4
5 | Cc1cc(C(=O)N2CCCC(Cn3cc(C4CC4)nn3)C2)nc(C)n1 (configuration not stated) | -17.66
6 | CN(Cc1ccc(-n2cncn2)cc1)Cc1ncc[nH]1 | -14.86
7 | CS(=O)(=O)NCc1cc2n(n1)CCCN(Cc1cccc(C#N)c1)C2 | 3.455
8 | CN(C)CCN1CCOC2(CCN(c3nccs3)CC2)c2ccccc21 | -12.88
9 | Cc1nc(CN(C)Cc2nc(-c3ccccc3)no2)co1 | -6.169
10 | NC(=O)CC1CCN(C(=O)c2cccn2Cc2cccs2)CC1 | 101.5
11 | COc1ccc(CNc2n[nH]c(C)n2)cc1 | 96.08
12 | Cc1ccc(N2CCC3(CCN(C(=O)C4CCOC4)CC3)CC2)nn1 (configuration not stated) | -12.92
13 | Cn1cc(C2CCCN2CC(=O)N(CCC#N)Cc2ccco2)cn1 (configuration not stated) | 0.296
14 | CN(C)c1ncc(-c2cc(C(=O)O)n(CC3CC3)c2)cn1 | 1.495
15 | CCCn1ncnc1C(C)NC(=O)C1CCN(C(=O)C2CC2)CC1 (configuration not stated) | -8.242
16 | O=c1cc(N2CCOCC2)cnn1CCc1ccc(F)cc1 | -9.338
17 | COCCN1CCC2(CC1)CC(CC(N)=O)c1ccc(F)cc12 (configuration not stated) | 8.076
18 | COc1cccc(CC2CCCN2CC(N)=O)c1 (configuration not stated) | 14.09
19 | CCCNC(=O)c1ccc(NC(=O)NC(C)c2ccccn2)cc1 (configuration not stated) | -5.222
20 | CCn1c(C2CCCN(Cc3cccc4cnccc34)C2)nn(C)c1=O (configuration not stated) | 3.036
21 | COC(=O)[C@@H]1C[C@H](NC(=O)Cn2c(=O)cc(C)c3ccccc32)CN1C | 0.9939
22 | O=C(c1cc[nH]n1)N1CCCC1c1cncc(CN2CCOCC2)n1 (configuration not stated) | 91.81
23 | Cc1cc(C)nc(N(C)CCN(C)C2CCCC2)n1 | 8.027
24 | CC(C)NC(=O)CCCn1cnc2ccccc2c1=O | 103.3
25 | Cc1nc(CN)cc(N2CCC(O)(c3ccc(Cl)cc3)CC2)n1 | -14.21
26 | CS(=O)(=O)CCN(CC1CCCO1)C1CCCC1 (configuration not stated) | -6.798

Row | SMILES | Percent Effect [%]
27 | CC(C)c1cc(C(=O)N2CCN(c3ccc(F)c(Cl)c3)CC2)n(C)n1 | -4.845
28 | CS(=O)(=O)NC1CCCN(C(=O)NCc2ccccc2Cl)C1 (configuration not stated) | 118.4
29 | CC(C)C(=O)NCc1ccc(N(C)C)cc1 | 131.8
30 | CC(C)CCN(C)C(=O)c1cc(CN2CCC(O)CC2)on1 | -4.489
31 | Cc1noc(C2CCCN2C(=O)C2CCC2)n1 (configuration not stated) | 124.3
32 | CCN1CCN(c2nc(O)cc(Cc3ccccc3F)n2)CC1 | 169.1
33 | COc1cccc(CN2CCc3nc(C(N)=O)sc3CC2)c1.O=C(O)C(F)(F)F | 8.884
34 | CS(=O)(=O)N1C[C@@H](F)[C@@H](OCc2nc3ccccc3o2)C1 | 18.73
35 | CC(C)c1ncc(-c2cc(C3CCC3)nc(N)c2C#N)cn1 | 96.4
36 | CCCN1CC(C(=O)Nc2ccccn2)CC1=O (configuration not stated) | -15.01
37 | CN1CCCC1c1ccnc(-c2ccccc2)n1 (configuration not stated) | 129.7
38 | COCC1CCN(CCCc2cccc(OC)c2)CC1 | -10.46
39 | CCc1n[nH]c(C2CN(Cc3nnc(C4CC4)n3C)CCO2)n1 (configuration not stated) | -1.784
40 | NCc1ccc(Oc2cccc(Cl)c2Cl)nc1 | 4.271
41 | O=C(O)C(F)(F)F.O=C(O)C(F)(F)F.O=C(c1ccc[nH]1)N1CCc2c(COCc3ccncc3)cncc2C1 | -6.376
42 | CN(CC(=O)N(C)C1CCCCC1)Cc1nc2ccccc2c(=O)[nH]1 | -1.325
43 | O=C(NC1CC1)c1ccnc(N2CCOC(c3ccc(Cl)c(Cl)c3)C2)c1 (configuration not stated) | -23.24
44 | Cc1nc2c(c(N3CCC(O)(Cn4ccnc4)CC3)n1)CCNCC2 | -21.19
45 | CC1c2ncc(Cn3cncn3)n2CCN1C(=O)c1ccsc1 (configuration not stated) | 106
46 | COc1cc2c(cc1-c1nc3c(cnn3C)[nH]1)OCO2 | 9.432
47 | Fc1ccc(-c2nnc(CNC3CCc4ncnn4C3)o2)cc1 (configuration not stated) | -10.58
48 | COc1cccc(N2CCN(Cc3nccn3C(C)C)CC2=O)c1 | 98.08
49 | COc1cc2nc(NCc3scnc3C)nc(N)c2cc1OC | 7.61
50 | CC(C)(C)OC(=O)N1CSC[C@@H]1C(=O)NCc1cccc(C#N)c1 | -10.68
51 | CCc1n[nH]c(C2CN(C(=O)c3ccc(NC4CC4)nc3)CCO2)n1 (configuration not stated) | 134.6
52 | CCc1nc(C)c(C(=O)NCCNc2ncccn2)s1 | -5.791

Row | SMILES | Percent Effect [%]
53 | Cc1cc(C(=O)N2C[C@H]3CC[C@@H]2CN(C(=O)c2ccncc2)C3)cs1 | -9.465
54 | Cc1nc(CNC(=O)Cn2nc(-c3ccc(F)cc3)oc2=O)cs1 | -1.04
55 | COc1cccc2c1OCC(CNC(=O)CCn1cnnn1)C2 (configuration not stated) | -3.423
56 | CN(Cc1cccs1)C1CCC[C@@H]2CN(C(N)=O)C[C@H]12.O=C(O)C(F)(F)F (some centres not stated) | 5.173
57 | CC(C)C(=O)N1CCCC12CCN(C(=O)c1ccno1)C2 (configuration not stated) | -2.946
58 | Cc1ccc(CN2CCOC3(CCN(C(=O)C4CCOC4)CC3)C2)cc1.O=C(O)C(F)(F)F (configuration not stated) | 2.988
59 | Cc1c[nH]cc1C(=O)N1CCN(Cc2nc(C(C)C)no2)CC1 | -4.204
60 | O=C(CN1CCC(c2ccnn2CCO)CC1)NCc1cccs1 | -0.7289
61 | COCCOc1ccnc(-c2noc([C@@H]3CCCN3CC3CC3)n2)c1 | -13.12
62 | CN(c1ccc2ccccc2c1)S(=O)(=O)c1cc(C(=O)O)cs1 | 28.59
63 | Cn1nc(CN2CCCCC2)c2c1CN(Cc1ccoc1)C2.O=C(O)C(F)(F)F.O=C(O)C(F)(F)F | -5.276
64 | Cc1cnn(CCC(=O)N2CCN(c3ccc(C#N)cn3)CC2)c1 | 122.4
65 | NS(=O)(=O)c1ccc(F)c(C(=O)NCCSC2CCCCC2)c1 | -0.4963
66 | COc1ccc2c(c1)CN(Cc1ccco1)C(=O)CCN2 | 81.17
67 | Cc1ncsc1CCC(=O)NC1CCN(c2ncccc2C#N)CC1 | 5.658
68 | CCN(Cc1ccncc1)Cc1cn(-c2ccccc2)nn1 | -1.691
69 | CC(=O)N1CCCC2(C1)CN(C(=O)C1CCCCC1)CCO2 (configuration not stated) | -22.57
70 | O=C(Cc1cccc(F)c1)N1CCc2ncnc(NC3CCC3)c2CC1 | 110
71 | CCNc1cc2c(nn1)CCN(C(=O)c1cc3nc(C)ccc3o1)C2 | 0.3764
72 | Cc1ccc(S(=O)(=O)Nc2ccc(N3CCOCC3)cn2)cc1 | 3.4
73 | CC(C)CNC(=O)c1ccc(NC(=O)NC(C)C)cc1Cl | -2.856
74 | COc1cccc(OCC2CCCN(C(=O)c3cnn(C)c3)C2)c1 (configuration not stated) | -49.1
75 | CN(C)c1ncccc1CNC(=O)c1csc(Br)c1 | -2.901
76 | CC(C)(NC(=O)Cc1ccccc1F)C(C)(C)C(=O)O | 10.54
77 | Cc1ccc(NC2CCN(C(=O)c3cnc(C)s3)CC2)nn1 | -2.09
78 | CCN(Cc1nc(Cc2ccccc2)no1)C1CC1 | 93.91

Row | SMILES | Percent Effect [%]
79 | CO[C@H]1CN(C(=O)c2ccc(C)o2)[C@@H]2CCCO[C@H]12 | 2.722
80 | O=C1c2ncccc2C(CCO)N1Cc1ccccc1 (configuration not stated) | 101.3
81 | COCCNC(=O)[C@@H]1CCO[C@@H]2CCN(c3ccc(C)nn3)C[C@@H]21 | -1.212
82 | O[C@@H]1C[C@@H](c2nc(Cc3ccccc3)no2)N(CC2CC2)C1 | 3.423
83 | COCCc1noc(CN2CCCC2Cn2nc(C)cc2C)n1 (configuration not stated) | 100.2
84 | O=C(O)[C@]12CCCN(Cc3ccccn3)[C@@H]1CCN(c1cnccn1)C2 | -12.33
85 | COc1ccc(C(=O)NS(=O)(=O)c2cncc(Br)c2)cc1OC | -20.98
86 | CC(=O)N1CCCCC1c1cc(CO)[nH]n1 (configuration not stated) | -3.311
87 | Cc1ccc2c(c1)CN(C(=O)c1ccncc1)C(CN(C)C)CO2.Cl (configuration not stated) | 112.6
88 | Brc1ccc(CNCc2nnc3n2CCCCC3)s1.Cl | -9.966
89 | CC(C)COC(C)C(=O)NCCNC(=O)C(C)C (configuration not stated) | 90.67
90 | O=C(Cc1ccccc1)N1CCC2(CC(=O)N(c3ccsc3)C2)C1 (configuration not stated) | 4.465
91 | CN(CCO)Cc1nnc(C2CCN(C(=O)c3cccnc3)CC2)n1C | -5.743
92 | COCc1cc(O)nc(C2CCCN(Cc3cc(OC)ccc3F)C2)n1 (configuration not stated) | -12.81
93 | Cc1cc(C(=O)N2CC[C@H](N3CCOCC3)[C@H](CCCO)C2)c(C)n1C | -10.4
94 | CC1CN(Cc2cccc(CN)c2)CCO1 (configuration not stated) | -7.811
95 | Cc1nc[nH]c1-c1nc2cc(S(=O)(=O)N3CCCC3)ccc2n1C | -21.22
96 | Cc1ncccc1OC1(C(=O)NCCC2CCCN2C)CCNCC1 (configuration not stated) | 17.07
97 | Cc1cc(CNCC2(O)CCOCC2)ccc1F | -13.16
98 | Cc1ccc(S(=O)(=O)NC[C@H]2OC[C@@H](NCc3ccncc3)[C@@H]2O)cc1 | -4.658
99 | Cc1cc2cc(CNC(=O)c3cnn4c3OCCC4)ccc2[nH]1 | 3.624
100 | CCCS(=O)(=O)N1CCCC1c1cccc(N(C)C)c1 (configuration not stated) | 5.298
101 | Cn1nccc1-c1ccc2nc(C3CCN(CC4CC4)CC3)nn2c1.O=C(O)C(F)(F)F.O=C(O)C(F)(F)F | 97.48
102 | CNC(=O)[C@H]1C[C@@H]2CCN(CCc3ccccc3)C[C@@H]2O1.O=C(O)C(F)(F)F | -33.06
